Screening results deposited in PubChem by National Center for Advancing Translational Sciences (NCATS).
In the library only some 5.3% were active in any assay of this set; here they are far more common.
CtBP-E1A blk = qHTS Assay for Inhibitors of the CtBP/E1A Interaction; AlphaScreen GST-E1A/His-CtBP binding, 1536-well; active compounds read low; 0.49% of 340,000 active; activity change, % (concentration not given with the values); AID 651724, 2012; CtBP / adenovirus E1A interaction (AlphaScreen); in the data active = activity change below about -65%; inconclusive = mostly about -30% to -63%; note: % is set by controls: 0 for no effect and ±100 for the full control effect
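GST-E1A and His-tagged CtBP (125 nM each as 5X stock) were preincubated with pin-transferred compound for 2 h at 37 °C in the dark, then glutathione donor and nickel acceptor beads were added for 1 h before AlphaScreen reading.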
HP1b chromo inh = HTS for Inhibitors of HP1-beta Chromodomain Interactions with Methylated Histone Tails; Chromobox protein homolog 1 (Homo sapiens), P83916; AlphaScreen HP1-beta / biotin-H3K9me3 peptide binding; Potency, µM (series often up to 114 µM), inactives show at the top dose activity change, negative = inhibition, usual class: inhibitors; 0.56% of 390,000 active; AID 540317, 2011; note: potency is the fitted concentration of half-maximal effect; nearly all actives have a fitted effect of over 70% in size
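AlphaScreen: HP1-beta (50 nM) preformed 30 min with biotin-H3(1-18)K9me3 peptide (50 nM) in PBS pH 7.4, 0.01% Tween-20. Compound added for 30 min at RT, then streptavidin donor/nickel chelate acceptor beads (10 ug/mL) for 30 min.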
BAZ2B block = qHTS Assay for Inhibitors of BAZ2B | Bromodomain adjacent to zinc finger domain protein 2B (Homo sapiens), Q9UIF8 | AlphaScreen BAZ2B-H3K14Ac peptide displacement | Potency, µM (titrated, usually from 114 µM), for inactives: at the highest dose activity change, negative = inhibition, usual class: inhibitors | 4.4% of 360,000 active | AID 504333, 2011; note: potency is the fitted concentration of half-maximal effect; % is set by controls: 0 for no effect and ±100 for the full control effect; nearly all actives have a fitted effect of over 60% in size
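Inhibition is scored as reduced AlphaScreen emission. The BAZ2B/b-H3(5-23)K14Ac complex (50 nM each) in PBS pH 7.4, 0.01% Tween-20 meets compound (up to 110 uM) for 30 min at RT before bead addition.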
Six1-Eya2 inh = qHTS Assay for Inhibitors of the Six1/Eya2 Interaction; 0.56% of 360,000 active; activity change, % (concentration not given with the values); AlphaScreen GST-Six1/His-Eya2 binding, biochemical; active compounds read low; in the data active = activity change below about -65%; inconclusive = mostly about -30% to -63%; note: % is set by controls: 0 for no effect and ±100 for the full control effect
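GST-Six1 + His-Eya2 (5X stock: 250/500 nM); Tris pH 8.0, 300 mM NaCl, 0.05% BSA, 0.02% Tween 20; GSH donor/Ni acceptor beads; 1 h 37 °C dark; AlphaScreen readout.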
JMJD2A Tudor inh = qHTS Assay for Inhibitors of JMJD2A-Tudor Domain; 4.4% of 390,000 active; AID 504339, 2011; Potency, µM (doses to about 114 µM), for inactives: at the top dose activity change, negative = inhibition, hits mostly inhibitors; Lysine-specific demethylase 4A (Homo sapiens), O75164; AlphaScreen JMJD2A-Tudor / H3K4me3 peptide binding; note: potency is the fitted concentration of half-maximal effect; % is set by controls: 0 for no effect and ±100 for the full control effect; nearly all actives have a fitted effect of over 50% in size
TDP1 inh = qHTS Assay for Inhibitors of Tyrosyl-DNA Phosphodiesterase (TDP1). 0.28% of 350,000 active. recombinant TDP1, AlphaScreen DNA substrate cleavage. Potency, µM (top dose mostly 130 µM), for the others: at the top dose activity change, negative = inhibition, hits mostly inhibitors; note: potency is the fitted concentration of half-maximal effect; % is set by controls: 0 for no effect and ±100 for the full control effect; nearly all actives have a fitted effect of over 40% in size
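Steps: enzyme plus compound, 15 min RT; add biotin/phosphotyrosine-FITC oligonucleotide (15 nM final), react 5 min; add donor/acceptor beads (10 ug/ml final), 10 min; read AlphaScreen. Tdp1 at 1 nM final.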
* hit, by the source's call; ? = inconclusive; nt = not tested or not shown; [ ] = remark or other dose. Unless noted, calls come from the whole dose curve; as a rule, active = well fitted inhibition curve with a large enough effect; inconclusive = small, poorly fitted or top-dose-only effect; inactive = no such curve, though single readings can be large or run the other way.

SMILES	CtBP-E1A blk	HP1b chromo inh	BAZ2B block	Six1-Eya2 inh	JMJD2A Tudor inh	TDP1 inh
CNS(=O)(=O)c1cn(CC(=O)N2CCN(c3ccc(C)cc3C)CC2)cc1S(=O)(=O)NC	nt	25.8%	-12.8%	nt	-12.1%	-5.6%
CCOc1ccc(C(=O)NCC(c2ccc3c(c2)OCO3)N2CCN(c3ccccc3F)CC2)cc1 (stereo unspecified)	nt	21.2%[57 µM]	2.8%	nt	-32.3%	7.7%
CC(NC(=O)c1ccc2c(c1)sc1nc(-c3ccccc3)cn12)C12CC3CC(CC(C3)C1)C2 (stereo unspecified)	nt	37.9%	2.1%	nt	-6.9%	6.5%
COc1ccc(/C=N/Nc2cc(N(C)C)nc(N(C)C)n2)cc1	-15.7	?	50.1µM*	-22.1	?	0.0%
O=C(c1ccc(-c2ccc([N+](=O)[O-])cc2)o1)N1CCCCCCC1	nt	?	39.8µM*	-10.7	56.2µM*	10.5%
CC(C)Cn1c(-c2ccc(Br)o2)n[nH]c1=S	6.8	29.4%	-9.0%	0.7	4.2%	2.6%
CCOc1cc(N2CCOCC2)c(OCC)cc1NC(=O)c1ccccc1C	3.4	-10.4%	?	2.4	?	2.6%
Nc1nc(Nc2ccccc2)sc1C(=O)c1ccccc1	-21.5	?	39.8µM*	?	?	10.3%
O=[N+]([O-])c1c(NCCO)cc(N2CCCCCC2)c2nonc12	nt	8.5%	-23.4%	3.4	-22.9%	nt
O=S(=O)(NCCc1cn2ccsc2n1)c1ccc(Cl)cc1	nt	17.4%[57 µM]	-2.2%	nt	-20.6%	2.2%
Cn1c(=O)c2c(ncn2CC(=O)N/N=C/C(Br)=C/c2ccccc2)n(C)c1=O	-18.0	12.6%	10.3%	0.2	-14.2%	3.2%
COc1cc(/C=C2\COC/C(=C\c3ccc(O)c(OC)c3)C2=O)ccc1O	-9.5	?	?	-6.2	?	8.6%
Cc1ccc(Nc2nc(N)nc(CN3CCN(C)CC3)n2)cc1C	nt	nt	12.3%	nt	nt	4.0%
CC1=CN2C(=N)/C(=C/c3ccc(Sc4ccc(Cl)cc4)o3)C(=O)N=C2S1	-9.8	7.3%	-3.9%	-7.2	-5.8%	5.4%
CCOC(=O)c1c(-n2c(C)cc(C=O)c2C)sc2c1CCCC2	-7.4	-29.8%	?	-13.0	56.2µM*	7.8%
C/C(=N\Nc1cccc(C(F)(F)F)c1)c1ccc(O)cc1	-6.7	?	?	2.7	44.7µM*	1.8%
COC(=O)C(CC(=O)c1ccc(Br)cc1)n1ccnc1 (stereo unspecified)	nt	nt	50.1µM*	nt	nt	8.2%
O=C(CSc1nnc(-c2ccccn2)n1Cc1ccccc1)NC1CCCC1	-2.3	27.3%	89.1µM*	-1.6	-2.0%	0.0%
CC1=C/C(=C(/c2ccc(O)c(C)c2)c2ccccc2S(=O)(=O)O)C=CC1=O	?	?	50.1µM*	?	-19.9%	10.6%
COc1ccc(Cn2nnc3c(=O)[nH]c(C(=O)NCCc4ccc(F)cc4)nc32)cc1OC	-8.7	12.2%	-1.0%	-5.4	79.4µM*	2.2%
Cc1ccc(Cn2c(CNC(=O)c3cccc(C)c3)nc3ccccc32)cc1	nt	38.0%	-9.2%	nt	-8.7%	-5.1%
CC(=O)Nc1ccccc1OCc1cc(=O)n2c(C)csc2n1	nt	45.3%	-3.4%	nt	-4.0%	3.8%
COc1ccc(CN2C(=O)c3cccc4cccc2c34)cc1F	33.9	271.1%	?	32.3	180.4%	50.1µM*
CN(C)c1ccc(NC(=O)COC(=O)Cn2nnc3ccccc32)cc1	-3.2	-5.5%	-35.5%	1.2	-27.1%	7.9%
O=C1N=C(c2ccccc2)S/C1=C\c1cccs1	?	-74.0%	?	-22.0	22.4µM*	8.0%
SMILES	CtBP-E1A blk	HP1b chromo inh	BAZ2B block	Six1-Eya2 inh	JMJD2A Tudor inh	TDP1 inh
CC(C)Cn1c(SC(C)C(=O)Nc2ccc(N3CCOCC3)cc2)nc2ccccc21 (stereo unspecified)	nt	?	35.5µM*	-4.9	?	5.4%
COc1ccc(N2CCC(CNC(=S)Nc3ccc(C)cc3C)C2)cc1 (stereo unspecified)	-14.7	?	15.8µM*	?	28.2µM*	13.8%
O=C(CNC(=O)c1ccc2n[nH]nc2c1)OC(C(=O)Nc1cc(C(F)(F)F)ccc1Cl)c1ccccc1 (stereo unspecified)	nt	nt	nt	nt	-26.0%	0.0%
O=C(C1CC1)N1CCc2cc(Br)cc(S(=O)(=O)NCc3ccccn3)c21	-5.5	22.9%	8.3%	-9.5	2.82µM*	4.5%
Cc1nc(N2C(=O)c3oc4ccccc4c(=O)c3C2c2ccccc2F)sc1C (stereo unspecified)	nt	49.6%	11.5%[57.1 µM]	nt	-3.8%	-3.2%
O=C(O)CC(CC(=O)Nc1nncs1)c1ccccc1 (stereo unspecified)	-5.9	13.2%	-6.6%	-4.7	-8.4%	0.0%
COc1cc(OC)c(OC)cc1/C=C1\CCC/C(=C\c2cc(OC)c(OC)cc2OC)C1=O	-4.2	31.6µM*	28.2µM*	-15.3	28.2µM*	nt
Cc1ccc(S(=O)(=O)N2CCCC2C(=O)OCc2ccco2)cc1 (stereo unspecified)	-0.3	5.1%	50.1µM*	-7.0	56.2µM*	-2.2%
Cc1c(OC(=O)c2ccc([N+](=O)[O-])cc2)c2c(c[n+]1C)COC(C)(C)OC2	-2.3	-3.5%	?	4.1	50.1µM*	3.8%
CC(=O)N/N=C/c1cc(C(C)C)cc(/C=N/NC(C)=O)c1O	-83.8*	45.2%	-4.3%	-74.5*	-29.9%	5.6%
Cc1cc(C)cc(NC(=O)C(=O)NCC(c2cccnc2)N2CCN(c3ccccc3)CC2)c1 (stereo unspecified)	nt	24.3%	-1.3%	nt	-7.9%	3.9%
Cc1cc(C(=O)NCc2ccco2)c2ccccc2n1	-1.1	28.9%	-13.8%	-2.7	-5.5%	6.9%
CCN1CCN(C(=S)c2ccc(OC)cc2)CC1	3.5	-14.1%	-1.8%	10.0	-25.0%	5.5%
CC(=O)N1CCN(C(=S)c2ccc(-c3ccc(Cl)cc3)o2)CC1	5.8	-68.4%	-6.1%	-18.2	?	11.5%
Cc1cccc(C)c1NC(=O)CCS(=O)(=O)c1ccc2c(c1)CC(C)N2C(=O)C1CC1 (stereo unspecified)	nt	36.7%	?	nt	-18.6%	2.8%
Cc1nn(C(C)c2n[nH]c(=S)n2-c2ccc(F)cc2)c(C)c1[N+](=O)[O-] (stereo unspecified)	-2.1	18.2%	0.3%	1.7	25.1µM*	-0.2%
Cc1ccc(C(=O)NCCOc2cccc(C)c2)cc1	-0.8	30.8%	0.3%	1.9	14.5%	2.7%
Cc1sc(-n2c(C)cc(/C=C3\SC(=S)NC3=O)c2C)c(C#N)c1C	-9.4	?	86.2%	?	39.8µM*	5.8%
COc1ccccc1OCC(=O)/C=C1/N(C)c2ccccc2C1(C)C	-0.8	23.3%	14.3%	0.7	9.6%	-7.7%
CN(C)c1ccc(CNC(=O)CN2C(=O)C3CCCCN3c3ccc(C(=O)N4CCCC4)cc32)cc1 (stereo unspecified)	nt	-14.4%[57 µM]	-15.3%	nt	-31.0%	-0.6%
